Measurements taken from PubChem BioAssay (Tox21).
Records with an inconclusive call do not appear. Calls of active or inactive are those of the source. The call rests on the fitted dose curve; in most records, active means well fitted inhibition curve with a large enough effect in the repeat runs; inconclusive means weak or mixed curves; inactive means no such curve, though single readings can be large or run the other way.

Assay: qHTS assay to identify small molecule antagonists of the thyroid receptor (TR) signaling pathway (AID 743065); further: nearly all actives have a fitted effect of over 55% in size
Details: GH3.TRE-Luc, T3-stimulated luciferase inhibition, 23.5 h; series mostly up to 70.3 µM; activity, negative = inhibition: at the top concentration
Procedure, shortened: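 GH3.TRE-Luc rat pituitary cells carrying two TR response elements driving luciferase were plated for 4 h, given compound plus 1 nM T3 (final), and incubated 23.5 h at 37 C. ONE-Glo luminescence measured reporter inhibition; CellTiter-Fluor fluorescence tracked cytotoxicity.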
On the % scale 0 is the no-effect control and ±100 the full control effect; potency means the concentration at half of the fitted maximal effect.

| Structure (SMILES) | activity, negative = inhibition | Potency |
| --- | --- | --- |
| Brc1cc(Br)c(Oc2cc(Br)c(Br)cc2Br)cc1Br | -6.72% (inactive) |  |
| CC1CC(C)C(=O)C1=O (stereo not drawn) | 4.14% (inactive) |  |
| O=C=Nc1cccc(C(F)(F)F)c1 |  | 54.1 µM (active) |
| CCCCN1CCCC1C(=O)Nc1c(C)cc(C)cc1C (stereo not drawn) | -22.3% (inactive) |  |
| O=C(OCC(O)CO)c1ccccc1Nc1ccnc2cc(Cl)ccc12 (stereo not drawn) | -6.49% [at 32.5 µM] (inactive) |  |
| CCCCCCCCN | 0.101% (inactive) |  |
| O=Cc1c2ccccc2c(Cl)c2ccccc12 | -1.81% (inactive) |  |
| CCC=CC#N | 5.74% (inactive) |  |
| C=CC(=O)[O-].C=CC(=O)[O-].[Zn+2] | 36.8% (inactive) |  |
| CC(C)=CCC1C(=O)N(c2ccccc2)N(c2ccccc2)C1=O |  | 21.1 µM (active) |
| CO/N=C(/C(=O)N[C@@H]1C(=O)N2C(C(=O)O)=C(COC(N)=O)CS[C@H]12)c1ccco1 |  | inactive |
| C=C1CCC2CC1C2(C)C (stereo not drawn) | -0.543% (inactive) |  |
| Cc1ccc(OC(=O)c2ccccc2O)cc1 | -0.0807% (inactive) |  |
| O=C(O)CCC(=O)C(=O)O |  | inactive |
| C=C1c2cccc(O)c2C(O)=C2C(=O)[C@]3(O)C(O)=C(C(N)=O)C(=O)[C@@H](N(C)C)[C@@H]3[C@@H](O)[C@H]12 | 11% [at 32.5 µM] (inactive) |  |
| CC(C)C=O | -2.26% [at 95 µM] (inactive) |  |
| CN1C(C(=O)Nc2ccccn2)=C(O)c2sccc2S1(=O)=O | 3.12% [at 32.5 µM] (inactive) |  |
| Cc1cscn1 | 10.9% (inactive) |  |
| CCC(OCCCOC)OC(C)=O (stereo not drawn) | 0.264% [at 95 µM] (inactive) |  |
| CC/C=C1/OC(=O)c2ccccc21 | -0.0909% (inactive) |  |
| CCOC(=O)C1=C(C)NC(C)=C(C(=O)OC)C1c1cccc(Cl)c1Cl (stereo not drawn) |  | 18.8 µM (active) |
| COc1cc(N)c(Cl)cc1C(=O)NC1CCN(CCCOc2ccc(F)cc2)CC1OC (stereo not drawn) |  | 11.4 µM (active) |
| C=C(C)C(=O)OCCOCCOC(=O)C(=C)C | 16.6% (inactive) |  |
